By inhibition is commonly meant the change of the read-out against control, counted positive when it falls.

The source made the active and inactive calls.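 Rule for the calls, unless noted: active = fluorescence slope after compound addition differing from the mean of all screened samples at 99.7% confidence, in either direction; inactive = the rest.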

Test [1] in a line: inhibitors of TNFa-induced NFkB p65 translocation, primary screen, imaging, HUVEC, MLSMR starter and 10KST1 sets (AID 438;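 active = inhibition above 20% together with a positive visual image hit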;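 note: compound added about 3h40 before a 20 min TNFalpha stimulation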;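 for inhibition: signal is the nuclear over cytoplasmic p65 intensity ratio per well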). The settings on record: HUVEC TNFa-induced p65 nuclear translocation; cell count: measured here: nuclei count (cytotoxicity indicator), at 2.08 µM unless noted; inhibition: at 2 µM, stronger effect = higher value unless noted.
Test [2] in a line: inhibitors of mutant huntingtin aggregation, primary screen, imaging, exon1htt(103Q)mCFP cells, high-content imaging (AID 483;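 active = visual image review flags a hit and inhibition of aggregation exceeds 20%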;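 note: compound exposure lasted 3 days before fixation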;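 for nuclei count: percent of the per-plate median nuclei count of sample wells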). The settings on record: exon1htt(103Q)mCFP cell line, aggregate imaging, at 2 µM; inhibition of aggregation: stronger effect = higher value; nuclei count: measured here: cell count, toxicity.
Test [3] in a line: inhibitors of E-selectin induction by TNFa, primary screen, imaging, HUVEC, immunofluorescence, MLSMR starter and 10KST1 sets (AID 487;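 active = visually confirmed hit in the image check and inhibition above 20%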;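 for inhibition: signal is fraction of cell area covered by stained E-selectin grains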;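 for nuclei count: 100% = median nuclei count of all wells on the same plate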). The settings on record: HUVEC TNFalpha-induced E-selectin immunofluorescence imaging, at 2 µM; inhibition: stronger effect = higher value; nuclei count: measured here: cell number, toxicity.
In test [4] the target is Voltage-gated potassium channel subunit beta-2 (Rattus norvegicus) (UniProt P62483). Description: KvBeta enzyme negative modulators, primary screen, biochemical, NADPH fluorescence (AID 622;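 active = fluorescence slope higher than the sample average by over 3 SD, cut at about -0.22 in these data, passing the limit was not always enough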;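 note: slope of raw intensity against log time taken from 70 to 1610 s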). The settings on record: recombinant KvBeta, 4-cyanobenzaldehyde reduction, at 10 µM, stronger effect = higher value.
Test [5] shares this target. The test can be described thus: KvBeta positive modulators, primary screen, biochemical, NADPH fluorescence (AID 623;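 active = NADPH fluorescence slope more negative than the mean of all samples by about 3 SD, 99.7% confidence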;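 note: fluorescence intensity change per second fitted from 20 to 320 s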). The settings on record: Recombinant KvBeta, NADPH fluorescence decrease slope, 10 min; at 10 µM; stronger effect = lower value.
For test [6], the target named is Alpha-2C adrenergic receptor (Homo sapiens) (UniProt P18825). Description: modulators of alpha2C/GIRK thallium flux, primary screen, cell-based, HEK293 alpha2C/GIRK1/2 (AID 624).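 Note: slope of fluorescence ratio to pre-addition baseline per second over 15 to 24 s.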 The settings on record: thallium flux BTC fluorescence, at 10 µM, actives lie on both sides.
Test [7] is described as follows: inhibitors of Sendai virus-induced IRF3 signaling, primary screen, TLR/RLR signaling modifier project, cell-based, Sendai virus stimulus, luciferase, 10K MLSCN set (AID 602276;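 active = inhibition at or above 50% at 10 µM; inactive = inhibition below 50%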;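 note: firefly luciferase from ISG56 promoter only with Renilla not read in this screen; 0% = Sendai virus plus DMSO and 100% = medium plus DMSO without virus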). The settings on record: HEK293 RL24 IRF3 luciferase reporter, at 10 µM, stronger effect = higher value.
Test [8] can be described thus: inhibitors of poly I:C-induced TLR3 signaling, primary screen, cell-based, poly I:C stimulus, luciferase, 10K MLSCN set (AID 602277;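 active = inhibition of the reporter signal at or above 50%; inactive = inhibition below 50%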). The following applies: HEK293-TLR3 RL24 IRF3 luciferase reporter, at 10 µM, stronger effect = higher value. (In general: Reporter assays use an easily measured gene product as a stand-in for the process of interest.)

Sequence of Voltage-gated potassium channel subunit beta-2 (Rattus norvegicus) (P62483 whole entry, looked up): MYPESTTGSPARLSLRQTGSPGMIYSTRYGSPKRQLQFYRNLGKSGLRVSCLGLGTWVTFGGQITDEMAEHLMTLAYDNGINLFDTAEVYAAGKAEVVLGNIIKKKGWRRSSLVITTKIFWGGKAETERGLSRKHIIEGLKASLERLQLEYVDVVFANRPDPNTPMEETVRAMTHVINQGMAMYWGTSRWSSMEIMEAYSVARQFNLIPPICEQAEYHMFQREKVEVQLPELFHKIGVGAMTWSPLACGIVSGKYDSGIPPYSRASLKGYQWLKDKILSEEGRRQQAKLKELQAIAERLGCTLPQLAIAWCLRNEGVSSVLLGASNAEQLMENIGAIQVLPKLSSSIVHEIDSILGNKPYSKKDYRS
Sequence of Alpha-2C adrenergic receptor (Homo sapiens) (P18825 whole entry, looked up): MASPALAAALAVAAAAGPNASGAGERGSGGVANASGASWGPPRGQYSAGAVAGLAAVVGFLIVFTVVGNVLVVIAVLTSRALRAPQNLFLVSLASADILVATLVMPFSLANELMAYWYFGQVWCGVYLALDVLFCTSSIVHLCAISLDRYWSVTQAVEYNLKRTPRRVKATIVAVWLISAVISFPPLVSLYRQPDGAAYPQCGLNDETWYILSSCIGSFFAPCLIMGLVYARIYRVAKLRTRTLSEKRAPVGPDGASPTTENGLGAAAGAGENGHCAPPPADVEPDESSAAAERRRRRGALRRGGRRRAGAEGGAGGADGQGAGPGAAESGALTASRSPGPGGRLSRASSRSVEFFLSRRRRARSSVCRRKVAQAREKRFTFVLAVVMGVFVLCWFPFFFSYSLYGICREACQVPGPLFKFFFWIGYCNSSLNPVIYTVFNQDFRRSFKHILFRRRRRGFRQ

In turn, `CCN1CCN(C(=O)COc2cc(=O)n(CC)c3ccccc23)CC1` came in with a cell count in test [1] of 357. Further, the inhibition was 0% (inactive) in test [1], -7.3% (inactive) in test [3], 3.27% (inactive) in test [7] and 36.3% (inactive) in test [8]. The inhibition of aggregation in test [2] is -14.7% (inactive). The values for the nuclei count in test [2] and in test [3] were 99.2% and 115%, respectively. The fluorescence slope in test [4] was -0.386 (inactive). For the same molecule, the NADPH fluorescence slope in test [5] is -4.3e-05 (inactive). In test [6], the slope was 0.00614 (inactive).

For the molecule `c1ccc(C2NCc3ccccc3-n3cccc32)cc1` (stereo not given), the cell count in test [1] turned out to be 704. Moreover, the inhibition in test [1] was -11% (inactive); in test [3] it was -10.1% (inactive); in test [7], 6.74% (inactive); in test [8] it was 15.8% (inactive). Also, the inhibition of aggregation in test [2] is 22.5% (inactive). Besides, the results for the nuclei count in test [2] and in test [3] were 66.6% and 93.5%, respectively. Moreover, in test [4], the fluorescence slope is -0.554 (inactive). In addition, the NADPH fluorescence slope in test [5] was -4e-05 (inactive). The slope in test [6] was 0.00504 (inactive).

`Cc1ccc(CC2C(=O)N(C)C(=O)N(C)C2=O)s1`: the cell count in test [1] came out at 451. Besides, the inhibition is 2.6% (inactive) in test [1], 40.2% (inactive) in test [3], 1.08% (inactive) in test [7] and 25% (inactive) in test [8]. Besides, the inhibition of aggregation in test [2] was 2% (inactive). Moreover, the nuclei count in test [2] was 109%; in test [3], 101%. Besides, the fluorescence slope in test [4] was -0.471 (inactive). In addition, in test [5], the NADPH fluorescence slope was -4.3e-05 (inactive). Further, the slope in test [6] is 0.00411 (inactive).

Consider `Cc1cc(OCC(=O)O)c2c3c(c(=O)oc2c1)CCCC3`, for which, in test [1], the cell count was 361. The inhibition is 5.7% (inactive) in test [1], -74% (inactive) in test [3], -0.949% (inactive) in test [7] and -5.67% (inactive) in test [8]. Moreover, the inhibition of aggregation in test [2] was -15% (inactive). The nuclei count in test [2] was found to be 92.2%; in test [3], 87.1%. The fluorescence slope in test [4] was -0.117 (active). In addition, the NADPH fluorescence slope in test [5] was -1.4e-05 (inactive). The slope in test [6] is 0.00624 (inactive).

Consider `CC(=O)C1C(=O)NC23CCCCC2C1c1ccccc1O3` (stereo not given), for which the cell count in test [1] turned out to be 622. Besides, the inhibition in test [1] is 3.3% (inactive); in test [3] it was 25.3% (inactive); in test [7], 4.02% (inactive); in test [8] it was 14.8% (inactive). Moreover, the inhibition of aggregation in test [2] was 2.2% (inactive). The nuclei count in test [2] stood at 109%; in test [3], 99.5%. Further, the fluorescence slope in test [4] is -0.357 (inactive). Moreover, the NADPH fluorescence slope in test [5] was 4e-05 (inactive). Besides, in test [6], the slope was 0.0063 (inactive).

`CCCCn1c(O)c(C(C)=NC(Cc2c[nH]c3ccccc23)C(=O)OC)c(=O)[nH]c1=O` (stereo not given) gave a cell count in test [1] of 536. The inhibition in test [1] was -3.4% (inactive); in test [3] it was 33.5% (inactive); in test [7], 0.703% (inactive); in test [8], 14.9% (inactive). Moreover, the inhibition of aggregation in test [2] is 9.6% (inactive). In addition, the nuclei count in test [2] is 79.6%; in test [3], 112%. Also, the fluorescence slope in test [4] was -0.499 (inactive). The NADPH fluorescence slope in test [5] is 1.8e-05 (inactive). Further, in test [6], the slope was 0.00457 (inactive).

In test [1], `Cc1nn(-c2ccccc2)c2c1CC1(C(=O)N(C)C(=O)N(C)C1=O)C1CCCCN21` (stereo not given) yielded a cell count of 438. In addition, the inhibition is -14.2% (inactive) in test [1], -8.8% (inactive) in test [3], -9.7% (inactive) in test [7] and 28.2% (inactive) in test [8]. In addition, in test [2], the inhibition of aggregation was 26.9% (inactive). Further, the nuclei count in test [2] was 65.3%; in test [3] it was 101%. Further, the fluorescence slope in test [4] is -0.509 (inactive). Further, the NADPH fluorescence slope in test [5] is -2.5e-05 (inactive). Moreover, the slope in test [6] was 0.00545 (inactive).

For `Cc1ccc(Cn2c(C)c3cnn(CC(=O)N4CCC5(CC4)OCCO5)c(=O)c3c2C)cc1`, in test [1], the cell count came to 471. The inhibition in test [1] is -6.5% (inactive); in test [3], -135% (inactive); in test [7], 9.46% (inactive); in test [8] it was -2.44% (inactive). Also, the inhibition of aggregation in test [2] is -6.5% (inactive). For the same molecule, the nuclei count in test [2] and in test [3] was 110% throughout. Further, the fluorescence slope in test [4] is -0.332 (inactive). The NADPH fluorescence slope in test [5] is -6.2e-05 (inactive). Further, in test [6], the slope was 0.0048 (inactive).

Turning to `CN1C(=O)C(Cc2cccc3ccccc23)C(=O)N(C)C1=O`, the cell count in test [1] was 393. In addition, the inhibition in test [1] was 6.3% (inactive); in test [3], -57.4% (inactive); in test [7], 2.57% (inactive); in test [8], 32.2% (inactive). The inhibition of aggregation in test [2] was -7.2% (inactive). In addition, the nuclei count is 108% in test [2] and 125% in test [3]. Moreover, the fluorescence slope in test [4] was -0.47 (inactive). The NADPH fluorescence slope in test [5] was -4.8e-05 (inactive). Besides, the slope in test [6] was 0.00658 (inactive).

`CC(=NCc1ccc2c(c1)OCO2)c1c(O)n(C)c(=O)n(C)c1=O`: the cell count in test [1] was 629. For the same molecule, the inhibition in test [1] was -10.8% (inactive); in test [3], 5.3% (inactive); in test [7], 20.7% (inactive); in test [8], 25.9% (inactive). In addition, the inhibition of aggregation in test [2] was 0.7% (inactive). The figures for the nuclei count in test [2] and in test [3] were 94.1% and 97.5%, respectively. The fluorescence slope in test [4] is -0.409 (inactive). The NADPH fluorescence slope in test [5] is 1.3e-05 (inactive). Besides, the slope in test [6] is 0.00333 (inactive).

(Values after PubChem BioAssay.)
